# The campaign covered roughly 400,000 compounds. About 5,500 (1.4%) were called active. About 9% were inconclusive and are not listed. The entries come from a sample that favours actives as a whole. Unmarked numbers belong to inactive results. Calls come from the whole dose curve; as a rule, active = well fitted cell-killing curve with a large enough effect; inconclusive = small, poorly fitted or top-dose-only effect, or effect the other way; inactive = flat fitted curve, though single readings scatter.
# Experiment: qHTS assay for MDR1-selective chemotherapeutics: Primary screen using the parental adenocarcinoma cell KB-3-1; note: nearly all actives have a fitted effect of over 60% in size
# Details: KB-3-1 viability, CellTiter-Glo ATP luminescence, 72 h; series mostly up to 46.1 µM; activity change, negative = cytotoxic: at the top concentration
# Procedure, shortened: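 Screening of KB-3-1 cells (DMEM, 10% FBS, phenol-red free) ran from lowest to highest compound concentration; after 72 h at 37 °C viability was read luminescently and curves fitted.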
# % is set by controls: 0 for no effect and ±100 for the full control effect; potency is the fitted concentration of half-maximal effect.
Compound,"activity change, negative = cytotoxic",Potency
CCOCCCNC(=O)c1cn(CC)c2ccc(S(=O)(=O)N3CCc4ccccc4C3)cc2c1=O,-12.4%,–
CCOC(=O)C1C(C)C(C(C)(C)C)N(S(=O)(=O)c2ccc(C)cc2)C1c1ccccc1 (centres undefined),–,23.1 µM (active)
COc1ccc2ncc3c(-c4ccc(C)c(C)c4)nn(CC(=O)NC4CCCC4)c3c2c1,1%,–
Cc1ccccc1C(=O)Nc1sc2c(c1C(=O)N1CCC(C)CC1)CCCC2,-11.4%,–
COC(=O)Nc1nc2ccc(Sc3ccccc3)cc2[nH]1,–,1.46 µM (active)
CN(C)c1ccc(C(CNS(=O)(=O)c2cc(F)ccc2F)N2CCOCC2)cc1 (centres undefined),2.75%,–
COC(=O)C1C(=O)NCC1c1ccc(C)cc1 (centres undefined),16.2%,–
COc1ccc(-c2nc3c(s2)CCc2onc(-c4ccc(Br)cc4)c2-3)cc1,0%,–
Cc1ccc(CNC(=O)COc2ccc3c(c2)CCC3)cc1,22.2%,–
O=C(NC1CCCCC1)c1ccc2c(c1)N(Cc1ccc(Cl)cc1)C(=O)c1ccccc1S2=O (centres undefined),5.96%,–
CC(C)(C)c1ccc(S(=O)(=O)N2CCN(C(=O)c3cc(-c4ccc(Br)cc4)n[nH]3)CC2)cc1,–,inactive
Cc1cccc(N2CCN(C(=O)c3ccc4c(c3)CCN4S(=O)(=O)c3ccccc3)CC2)c1C,–,23.1 µM (active)
Cc1cc(-c2n[nH]c(=S)n2/N=C/C(Br)=C/c2ccccc2)n[nH]1,–,5.8 µM (active)
Cc1cc(C(=O)Nc2cccc(C(F)(F)F)c2)c2c(C)nn(-c3cccc(F)c3)c2n1,–,18.4 µM (active)
CC(=O)N1CCCc2cc(S(=O)(=O)N3CCC(C(=O)NCc4ccc(C)cc4)CC3)ccc21,-5.07%,–
CCC(=O)N1CCc2cc(CNC(=O)Nc3ccccc3Cl)ccc21,-20.1%,–
COc1ccc(S(=O)(=O)c2cn(C)c3cc(N4CCCCC4)c(F)cc3c2=O)cc1,5.2%,–
COc1ccc(N2CCN(C(=O)C3CCCN(C(=O)c4cc5sccc5n4C)C3)CC2)cc1 (centres undefined),-12.9%,–
NC(=O)C1(N2CCCCC2)CCN(C(=S)Nc2ccc(Cl)cc2)CC1,–,11.6 µM (active)
O=C(NNS(=O)(=O)c1ccc(F)cc1)c1ccc([N+](=O)[O-])cc1Cl,-17%,–
Cc1cccc(NC(=O)CSc2ncc(-c3ccccc3)[nH]2)c1C,–,inactive
O=C(NCCCN1CCOCC1)c1cn(-c2ccccc2)nc1-c1ccc(F)cc1,2.18%,–
CNC(=O)C(NC(=O)c1ccccc1)=C(C)C,-13%,–
O=C(CN1CCCCCC1)Nc1ccc(S(=O)(=O)N2CCCCC2)cc1,-4.68%,–
O=C(c1ccc(Oc2ccc(Cl)cc2)c([N+](=O)[O-])c1)N1CCCC1,-4.08%,–

Compound,"activity change, negative = cytotoxic",Potency
CCOC(=O)c1ccc(NC(=O)c2ncn(-c3ccccc3)n2)cc1,-18.2%,–
CN(C(=O)c1cccc(OC2CCN(S(=O)(=O)N(C)C)CC2)c1)C1CCOC1 (centres undefined),8.45%,–
Fc1ccccc1Oc1ncnc2c1oc1ccccc12,5.25%,–
CCn1c2ccccc2c2cc(NC(=O)COc3ccc(C)cc3C)ccc21,-5.72%,–
COc1ccc(NC(=O)CN2CCCN(Cc3ccccc3)S2(=O)=O)cc1,-9.93%,–
CCOc1ccc(CNC(=O)c2cccc(Nc3nc4ccccc4n4nnnc34)c2)cc1OC,-1.42%,–
CCc1ccc(C2CC(=O)c3c([nH]c(C(=O)OCc4ccc(C)cc4)c3C)C2)cc1 (centres undefined),-10.1%,–
Cc1ccc(OCC(=O)Nc2ccc3oc(=O)ccc3c2)cc1C,5.71%,–
Nc1ccccc1N,6.52%,–
Cc1ccccc1-c1cc(C(=O)NCC2CC2)n(CC2CC(c3cccnc3)=NO2)n1 (centres undefined),-0.87%,–
Cc1ccc(CS(=O)(=O)c2ncc(Cl)c(C(=O)Nc3nnc(C)s3)n2)cc1,–,20.6 µM (active)
COc1ccc(-n2c(SCC(=O)Nc3ccc(Cl)c(C)c3)nc3n[nH]c(C)c3c2=N)cc1,-0.218%,–
O=C(NC1CCN(C(=S)Nc2ccc(Cl)cc2)CC1)C1CCCCC1,-1.98%,–
CCOc1ccc(-c2n[nH]c3c2C(c2ccccc2OC)N(c2ccc(Br)cc2)C3=O)cc1 (centres undefined),3.38%,–
CN(C)Cc1cn(-c2ccccc2)nc1-c1ccccc1,13.6%,–
CCC(Oc1ccccc1)C(=O)OCC(=O)Nc1c(C)nn(-c2ccccc2)c1C (centres undefined),-0.205%,–
COCCNC(=O)CSc1nc(-c2ccccc2)[nH]c1-c1ccc(C)cc1,0%,–
CCSc1ncc(Cl)c(C(=O)Nc2c(C(=O)c3ccccc3)oc3ccccc23)n1,1.5%,–
Cc1ccc(Cl)cc1NC(=O)CSc1nccn1C,-6.62%,–
CSc1ccc(CCNC(=O)c2ccc3c(c2)nc2n3CCOC2)cc1,-7.69%,–
CCn1cc(C(=O)NCc2ccccc2)c(=O)c2cc(S(=O)(=O)N3CCCCC3)ccc21,16.8%,–
O=C(N/N=C/c1ccc(Cl)c(Cl)c1)c1ccc2nc[nH]c2c1,–,18.4 µM (active)
Cc1nc2sc(C(=O)c3ccccc3)c(N)c2c2c1CCCC2,–,23.1 µM (active)
O=[N+]([O-])c1cc(Br)c(O)c(/C=N/Nc2nc3ccccc3s2)c1,–,23.1 µM (active)

# From PubChem BioAssay AID1347075 (National Center for Advancing Translational Sciences (NCATS), 2019)
